A selection: hits, their analogues and other compounds. The true share with any hit is near 3.4%.
TEAD-YAP inh: TEAD-YAP interaction inhibition. HEK-TIYL cells, TEAD-Gal4/YAP UAS-luciferase luminescence. inhibition, % at 9.12 µM. actives 1.4% (n = 640,000). AID 1259422; in the data active = inhibition above about 32%;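 note: 0% = median of test compound wells and 100% = reference inhibitor wells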
FBW7 act: activators of human E3 ligase FBW7; actives 0.13% (n = 650,000); normalized activity (activation), % at 26.1 µM; AID 1259310; AlphaScreen FBW7–phospho-cyclin E peptide binding, activator screen; Q969H0; in the data active = normalized activity above about 1.9%;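 note: purified mutant Fbw7 with reduced substrate affinity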
MITF primary: inhibitors of human MITF. O75030. AlphaScreen MITF homodimerization, bead proximity signal. inhibition, % at 2.6 µM. actives 0.91% (n = 650,000); in the data active = inhibition above about 50%;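 note: 0% = vehicle wells with protein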
GPR151 activ: activates the human receptor GPR151 | Q8TDV0 | PathHunter beta-arrestin GPR151 cells, luminescence | activation, % at 11.2 µM | actives 1% (n = 650,000) | AID 1508602; in the data active = activation above about 4.9%;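 note: 0% = median of compound wells and 100% = cells with positive control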
Target sequence (Q8TDV0 whole entry, looked up): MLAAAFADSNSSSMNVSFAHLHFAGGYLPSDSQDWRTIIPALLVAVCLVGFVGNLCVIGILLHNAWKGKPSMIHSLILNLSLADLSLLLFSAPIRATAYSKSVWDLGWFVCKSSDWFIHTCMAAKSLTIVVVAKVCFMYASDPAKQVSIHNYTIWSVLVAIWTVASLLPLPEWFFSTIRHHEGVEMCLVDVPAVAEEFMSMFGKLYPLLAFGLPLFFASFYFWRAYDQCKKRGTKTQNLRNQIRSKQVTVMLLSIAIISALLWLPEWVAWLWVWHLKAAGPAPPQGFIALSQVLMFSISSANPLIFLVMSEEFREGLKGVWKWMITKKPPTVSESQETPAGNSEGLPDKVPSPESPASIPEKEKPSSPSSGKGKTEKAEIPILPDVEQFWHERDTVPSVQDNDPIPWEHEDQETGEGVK
Active calls of the source: *.

SMILES | TEAD-YAP inh | FBW7 act | MITF primary | GPR151 activ
COc1cc([N+](=O)[O-])ccc1N/C=C/C(=O)c1ccc(C)o1 | 35.1* | -0.2 | 1.4 | 1.7
CC1=CCC(C(=O)O)C(C(=O)Nc2ccc(-c3nc4ccc(C)cc4s3)cc2)C1 (configuration not stated) | 59.1* | 0.0 | -11.6 | -3.0
NC(=S)N/N=C/c1cccc(/C=N/NC(N)=S)c1 | 2.0 | -0.1 | 8.9 | 0.0
CC(C)COC(=O)c1ccc(NC(=O)COc2ccc(Br)cc2)cc1 | 35.4* | 0.0 | 0.3 | 1.3
O=C(O)c1ccc(NCCSCc2ccccc2)c([N+](=O)[O-])c1 | 35.2* | 0.0 | -4.8 | 0.4
O=C(O)CCCN1C(=O)/C(=C\c2ccccn2)SC1=S | 87.4* | -0.2 | 0.5 | 1.6
Cc1nnc(NC(=O)Cn2c3c(c4ccccc42)CCC3)s1 | -5.9 | 0.2 | 18.4 | 3.0
O=C(Oc1ccc(/C=C/c2ccncc2)cc1)c1ccncc1 | 47.9* | -0.3 | -3.8 | -6.8
Cc1ccc(C)n1-c1ccc(Cl)c(C(=O)O)c1 | -0.2 | -1.2 | 0.7 | 0.4
CC1CCC(C(C)C)C(OC(=O)Cn2c(-c3ccc(F)cc3)[n+](C)c3ccccc32)C1 (configuration not stated) | 40.0* | 0.0 | 5.8 | 1.4
O=C1c2ccccc2C(=O)c2c1ccc(C(=O)OCC(=O)N1CCOCC1)c2[N+](=O)[O-] | 2.1 | 0.0 | 58.3* | -1.0
CCOc1ccc2nc(C)cc(Nc3cc(Cl)ccc3OC)c2c1 | 38.5* | 0.0 | -0.4 | 0.5
Nn1c(SCC(=O)Nc2cccc3nsnc23)nnc1-c1ccc(OC(F)F)cc1 | -39.9 | -0.1 | -6.0 | -1.9
O=C(NC1CCCCC1)O/N=C\c1ccc(F)cc1 | -46.5 | 0.0 | -19.9 | -1.7
CNc1c2ccccc2nc2ccccc12 | 70.9* | 0.1 | -13.7 | -0.4
Fc1ccc(C2=NN3C(C2)c2cc(Cl)ccc2OC3c2cccc(F)c2)cc1 (configuration not stated) | -10.7 | 0.1 | 16.8 | -2.0
O=C(NCc1ccco1)C1CC12CCN(Cc1nc(-c3ccccc3)cs1)CC2 (configuration not stated) | 55.5* | 0.0 | -0.2 | -1.5
Cc1ccc(-n2ncc3c(N4CCOCC4)ncnc32)c(C)c1 | 58.2* | -0.2 | 0.3 | 0.7
COc1ccc(-c2c(C)nn3c(NCc4ccncc4)cc(C)nc23)cc1 | -7.4 | 4.0* | 21.1 | 0.1
Cc1ccc(NC(=O)c2ccccc2Cl)cc1C | -8.7 | 0.0 | 3.0 | -3.7
Cc1ccc(NC(=O)CC(C(=O)O)N2CCNCC2)cc1C (configuration not stated) | -2.4 | -0.1 | -8.8 | 0.5
COc1cccc(-n2c(SCC(=O)N3CCC(C)CC3)nc3n[nH]c(C)c3c2=N)c1 | 13.3 | -0.3 | 14.5 | -0.2
O=C(O)CCCCCN1C(=O)/C(=C/c2ccc(O)cc2)SC1=S | 31.1 | 0.5 | 7.5 | -8.1
CS(=O)(=O)N1CCN(Cc2ccccc2)CC1 | -4.7 | -0.1 | 3.6 | -0.8
COc1ccc(S(=O)(=O)Nc2cccc(-c3ccc4nncn4n3)c2)cc1F | 45.3* | 0.9 | 15.3 | -0.2
SMILES | TEAD-YAP inh | FBW7 act | MITF primary | GPR151 activ
Cc1cccc(NC(=O)/C(C#N)=C\c2ccccc2O)c1 | -50.7 | 0.0 | 10.8 | 0.2
O=C(O)c1ccc(Oc2ccc(N3C(=O)c4ccc(Oc5ccc([N+](=O)[O-])cc5)cc4C3=O)cc2)cc1 | -5.4 | -0.1 | 0.6 | 0.7
COc1ccccc1C(=O)NCCn1cc(SCC(=O)Nc2ccc(C)cc2)c2ccccc21 | 1.2 | -0.2 | -1.6 | -0.1
Cn1c(SCC(=O)N2CCCC2)nnc1-c1ccccc1O | 57.8* | -0.1 | 24.2 | -0.9
COc1ccccc1C1NC(=O)c2[nH]nc(-c3ccc(C)cc3)c21 (configuration not stated) | 55.1* | -0.1 | 9.1 | 1.0
C=C1C2(C(=O)NC(C)c3ccccc3)CCC(C2)C1(C)C (configuration not stated) | -5.0 | -0.2 | -4.8 | -0.2
Oc1cccc(-c2cnn3c(NCCc4ccccn4)ccnc23)c1 | 84.7* | -0.4 | -12.7 | 0.1
Cc1sc(NC(=O)CN(C(=O)c2ccccc2)C2CCCC2)c(C(N)=O)c1C | 41.2* | 0.0 | 10.7 | -1.4
CCOC(=O)C1=C(C)NC2=C(C(=O)c3ccccc32)C1c1cc(OC)c(OC)c(OC)c1 (configuration not stated) | 52.7* | -0.4 | 6.5 | 0.1
N#CC1=C(N)Oc2cc3ccccc3cc2C1c1cccnc1 (configuration not stated) | 48.3* | 0.2 | 9.9 | -1.0
O=c1c2ccccc2cnn1-c1nc2ccccc2[nH]1 | 93.6* | -0.1 | 8.9 | -10.8
COC(=O)CCn1cnc([N+](=O)[O-])n1 | -4.3 | -0.1 | -3.1 | -2.3
COc1ccccc1CN(CCCN(C)C)CCCN(C)C | 3.4 | 0.1 | 33.9 | 1.1
COc1cc(CNC2CCCC2)cc(OC)c1 | 5.7 | 0.1 | 27.1 | -0.7
CCc1ccc(NC(=O)CSc2nc3ccsc3c(=O)n2-c2ccc(F)cc2)cc1 | 16.6 | -0.1 | -15.8 | 0.1
CC(C)[C@@H](CO)Nc1ccc2ncc(-c3ccc(N)cc3)n2n1 | 31.2 | 16.7* | 9.5 | -1.2
COC(=O)c1cccc2c1NC(C(=O)O)C1CC=CC21 (configuration not stated) | 5.5 | -0.2 | 76.1* | 0.5
NC(=O)C(=O)N/N=C/c1cccc(O)c1O | -6.7 | -1.1 | 56.3* | 0.6
CCOc1ccc(C2C(C(=O)Nc3cc(OC)c(OC)c(OC)c3)c3ccccc3C(=O)N2CCN2CCOCC2)cc1 (configuration not stated) | 0.5 | 0.1 | 15.5 | 1.5
COc1ccc(N(C(C)C(=O)Nc2cc([N+](=O)[O-])ccc2OC)S(C)(=O)=O)cc1 (configuration not stated) | 50.5* | -0.3 | 1.4 | -0.4
Cc1cc2c(cc3c(=O)n(CC(=O)N4CCC(C)CC4)nc(C)n32)s1 | 1.6 | 0.4 | 10.4 | 1.4
O=S1(=O)CCN(CN2CCS(=O)(=O)NC2)CN1 | 5.4 | 0.1 | -2.1 | -1.1
c1ccc(CSc2nnc(SCc3ccccn3)s2)nc1 | -62.1 | 0.1 | 2.3 | -0.2
C/C=C/COC(=O)c1[nH]c2c(c1C)C(=O)CC(c1ccco1)C2 (configuration not stated) | 56.9* | -0.1 | 10.0 | 1.9
O=C(Nc1ccc(Nc2cc(-n3ccnc3)ncn2)cc1)c1ccccc1Cl | 40.6* | -0.1 | -2.9 | 1.0
SMILES | TEAD-YAP inh | FBW7 act | MITF primary | GPR151 activ
CCc1nc2ccc(Nc3nccc(-c4cncc(N5CCOCC5)c4)n3)cc2o1 | 34.1* | 0.6 | 16.8 | 1.3
COc1ccc2[nH]c3c(=O)n(CCCCC(=O)NC(C)C)c(=S)[nH]c3c2c1 | -0.3 | 0.6 | 8.7 | 0.5
COc1ccccc1C(=O)Nc1ccc(Nc2cc(-n3ccnc3)ncn2)cc1 | 36.9* | -0.1 | 1.2 | -0.1
CCC(C)NC(=O)CSc1nc(NCCc2ccc(OC)c(OC)c2)c2ccccc2n1 (configuration not stated) | -1.7 | -0.1 | -5.4 | -0.6
CC(=O)N1c2ccc(S(=O)(=O)N(CC(C)C)CC(C)C)cc2CC1C (configuration not stated) | -7.6 | -0.1 | 4.5 | 0.8
COc1ccc(CC(=O)n2nc(N)c3cc4ccc(OC)cc4nc32)cc1 | 41.2* | -0.1 | 7.2 | 0.7
